# Results: the OligoGym collection
# Molecular target: HDHD2
# Assay: pooled miR-30 sensor sort-seq; sequence = guide strand
# Details: shRNA
# Also: reference of the scale not given here.
row,Sequence,sensor-assay potency score (higher = more potent)
1,TAAACTTCTGGCTGCAGTCAGA,-0.973
2,TTTGAAATCAGGTAGTGCCCGA,-0.154
3,TTGCTATCAGAGGTGCTCCATC,-0.808
4,TTCCGCTCTAGTAAACTTCTGG,0.0507
5,TAACCTTTTAAGAGCTTCCTGT,-0.227
6,TCAACTAGCAGCATGGGTCTGA,0.908
7,TAACAGGTCTTGCTTGCTCTCT,-0.886
8,TTCCTTTGAAATCAGGTAGTGC,-0.746

# Molecular target: HEATR8
# Assay: as above
# Details: shRNA
row,Sequence,sensor-assay potency score (higher = more potent)
1,TTCAACACAGAGACATTGGTGT,0.958
2,TTGAACTTGTGCTCCAGGTGGT,0.565
3,TTGGCGGTCTTCTCAGACCTGC,-0.945
4,TTCAGGTTCAGCTTGGAGGTGT,0.381
5,TAACAGGGTCTTCACACACTTC,-1.46
6,TACCACTCCAGCACCGAGCTGA,-0.0285
7,AACATGACTGAGCACTTCCGGA,-0.961
8,TAACACACCCATGAGTTCCCGT,-0.71
9,TTGGTCTCTTCCTTATCTCTGG,-0.426
10,TTCTTTATCATGGTCTTCTTTT,-1.04
11,TTGAGTGATGGTCACGCTCAAA,-1.7
12,TTCACCACTTTCACCACCCAGC,-0.301

# Molecular target: HECTD1
# Assay: as above
# Details: shRNA
row,Sequence,sensor-assay potency score (higher = more potent)
1,TAGAGTTGAACAACCAGTGGTA,0.312
2,TAGCACATAATCATCATCCCAT,0.659
3,TAAGAGGTCGTTGTGAAGCTGC,-0.0408
4,TTTACTTCGAATACAATCTATA,-1.13
5,TTGACTACAATCTTGTTTCATA,-0.725
6,TTGCGTACAACCGTGAGCCTGG,0.726
7,TCGAATACAATCTATAAGCTGC,0.194
8,TGCATCAGTAGCATCAACCTTG,0.0486
9,TTAATTGTTCACACCAGTCTGG,-0.677
10,TAAGTCCTCATCATCATCGAGC,-0.93
11,TTAACTTTCGAATTAACGCAAC,-1.04

# Molecular target: HEPH
# Assay: as above
# Details: shRNA
row,Sequence,sensor-assay potency score (higher = more potent)
1,TTTCTGTGCACACATGTTCAGC,-0.645
2,TATGTCACTGTCCAGAGGCTGG,-1.3
3,TTGTCAGACTTTAAGAAGCTGG,-0.791
4,TAGTAGATTCTAGCACTCCATG,-1.17
5,TATCCTCTGAAAGCAGTCGGAA,-1.21
6,TGATATAGTAGATTCTTGCAGC,-0.0504
7,TACAGCTTTCTTGTATCTGGAA,-0.122
8,TAGCTTTCTCTGTCGATGTTGG,-0.344
9,TATAGTAGATTCTTGCAGCTTG,0.849
